Records with an inconclusive call do not appear. Entries that show only a call come without a potency. A number with no mark means an inactive call. Activity calls are given as the source filed them. Calls follow the shape of the dose curve; as a rule, active = well fitted inhibition curve with a large enough effect; inconclusive = small, poorly fitted or top-dose-only effect; inactive = flat fitted curve, though single readings scatter.
system: MCC-26; assay: qHTS assay to identify novel small-molecules to repurpose for Merkel cell carcinoma treatment (AID 1296009); conditions: MCC and control cell lines, CellTiter-Glo viability, 72 h; series mostly up to 46 µM; also: nearly all actives have a fitted effect of over 60% in size
Text: MCC is a rare and aggressive neuroendocrine skin cancer with limited treatment options. Approximately 80% of MCCs have the Merkel cell polyomavirus (MCPyV) DNA integrated into the host genome (virus-positive: VP-MCC) and viral oncogenes drive oncogenesis. The remaining MCCs are virus-negative (VN-MCC) and are caused by UV mutagenesis. To identify novel treatments for VP-MCC and/or VN-MCC we screened three VP-MCC cell lines (WAGA, MKL-1, MKL-2), three VN-MCC cell lines (MCC-13, MCC-26, UISO), and four immortalized, non-transformed control cell lines (HaCaT, HEK293T, CRL7250, NIH-3T3) against ~2,400 compounds in the NCGC Pharmaceutical Collection (NPC) and ~1,900 compounds in the Mechanism Interrogation PlatE (MiPE). Using cell viability as a readout (CellTiter-Glo assay) we found both overlapping and distinct drugs that can be repurposed for the treatment of VP-MCC and VN-MCC.
A high-throughput screen was conducted in 1536-well white flat bottom plates (Corning) on a Kalypsys robotic system. Cell lines WAGA, MKL-1, MKL-2, MCC-13, MCC-26, UISO, HaCaT, HEK293T, CRL7250, and NIH-3T3 were screened against 2 small molecule annotated drug libraries NPC and MIPE in dose response (8 and 11 pt. respectively) measuring cell viability after 72 hours of incubation. […] A 1,536 pintool (Kalypsys) was used to transfer 23 nL of compound in DMSO to the 1,536-well assay plates. After 72 hr incubation at 37 degree celsius, 2.5 uL of CellTiter-Glo (Promega) was dispensed into each well using a BiorapTR. Plates were incubated at room temperature for 10 min, transferred to a ViewLux (PerkinElmer) and the luminescence was recorded using an exposure time of 2 seconds. Relative luminescence units (RLUs) were normalized to in-plate controls (no cells as a positive (cytotoxicity) control, DMSO as negative control) and the normalized data was processed using NCATS in-house software.
Potency is read from the fitted curve at half-maximal effect.

SMILES | Potency | activity change, negative = cytotoxicity
C[C@H]1C[C@@H]2[C@@H]([C@@H](O)C[C@@]3(C)[C@H]2CC[C@]3(O)C(=O)CO)[C@@]2(C)C=CC(=O)C=C12 | inactive | 
Clc1ccc2ncc(-c3cccc(NC4CNC4)n3)n2c1 | inactive | 
NCC(=O)Nc1ccc(-n2nc(C(F)(F)F)cc2-c2ccc3c(ccc4ccccc43)c2)cc1 | inactive | 
Cc1cc(Nc2cc(NC(=O)c3c(Cl)cccc3Cl)ccn2)nc(N)n1 | 26.4 µM (active) | 
O=C(O)c1ccc2cc(-c3ccc(O)c(C45CC6CC(CC(C6)C4)C5)c3)ccc2c1 | 2.96 µM (active) | 
COC(=O)[C@]12CCC(C)(C)C[C@@H]1[C@@H]1C(=O)C=C3[C@@]4(C)C=C(C#N)C(=O)C(C)(C)[C@@H]4CC[C@@]3(C)[C@]1(C)CC2 | inactive | 
C=CC(=O)Nc1cccc(Oc2nc(Nc3ccc(N4CCN(C)CC4)cc3)ncc2Cl)c1 | 11.8 µM (active) | 
COc1ccc(CC2SC(=O)NC2=O)cc1C(=O)NCc1ccc(C(F)(F)F)cc1 (stereo not given) | inactive | 
CC(C)(C)c1cc(NC(=O)Nc2ccc(-c3cn4c(n3)sc3cc(OCCN5CCOCC5)ccc34)cc2)no1 | inactive | 
Cc1cccc(C=NNc2cc(N3CCOCC3)nc(OCCc3ccccn3)n2)c1 | inactive | 
CCOC(=O)C1=C(C)NC2=C(C(=O)CC(C)(C)C2)C1c1ccc(-c2ccccc2)cc1 (stereo not given) | inactive | 
C=CC(=O)Nc1cc2c(Nc3ccc(F)c(Cl)c3)ncnc2cc1C#CC(C)(C)N1CCN(C)CC1 | 10.5 µM (active) | 
CC1(C)O[C@@H]2C[C@@H]3[C@H]4C[C@@H](F)C5=CC(=O)C=C[C@]5(C)[C@@]4(F)[C@@H](O)C[C@]3(C)[C@]2(C(=O)CO)O1 | inactive | 
COc1cc2ncnc(Nc3ccc(F)c(Cl)c3)c2cc1NC(=O)C=CCN1CCCCC1 | inactive | 
CNC(=O)CN1CCC(Oc2cc3c(Nc4cccc(Cl)c4F)ncnc3cc2OC)CC1 | 2.64 µM (active) | 
Cn1c2cc(S(C)=O)sc2c2cnn(Cc3cccc(N)c3)c(=O)c21 (stereo not given) | inactive | 
C=CC(=O)Nc1cccc(Oc2nc(Nc3ccc(N4CCN(C)CC4)cc3OC)ncc2Cl)c1 | 11.8 µM (active) | 
CC=C1NC(=O)[C@H]2CSSCCC=C[C@H](CC(=O)N[C@H](C(C)C)C(=O)N2)OC(=O)[C@H](C(C)C)NC1=O | 0.0662 µM (active) | 
Cc1c(CN2CCN(S(C)(=O)=O)CC2)sc2c(N3CCOCC3)nc(-c3cnc(N)nc3)nc12 | 0.833 µM (active) | 
O=C(CCCCCCC(=O)Nc1ccc([C@H]2O[C@@H](CSc3nc(-c4ccccc4)c(-c4ccccc4)o3)C[C@@H](c3ccc(CO)cc3)O2)cc1)NO | 23.5 µM (active) | 

SMILES | Potency | activity change, negative = cytotoxicity
Nc1nc(-c2nn(Cc3ccccc3F)c3ncccc23)nc(N)c1N1CCOCC1 | inactive | 
Cc1ccc(-c2ncn(-c3ccc(Nc4nccc(-c5cccc(N6CCOCC6)c5)n4)cc3)n2)cn1 | 0.264 µM (active) | 
CCCNC(=O)Nc1ccc(Oc2ncnc3cc(OC)c(OC)cc23)cc1Cl | inactive | 
CC[C@@]1(O)C(=O)OCc2c1cc1n(c2=O)Cc2cc3cc(O)ccc3nc2-1 | 0.132 µM (active) | 
C=CCn1c(=O)c2cnc(Nc3ccc(N4CCN(C)CC4)cc3)nc2n1-c1cccc(C(C)(C)O)n1 | 4.69 µM (active) | 
Cc1ccc(S(=O)(=O)Nc2cc(Cl)ccc2C(=O)Nc2nc(-c3ccccc3)cs2)cc1 | inactive | 
CCCCN1CCC(CNC(=O)c2c3n(c4ccccc24)CCCO3)CC1 | inactive | 
C1Cc2[nH]nc(-c3nn[nH]n3)c2C1 | inactive | 
CC(C)(O)CCc1ccc(OCc2cc(-c3cccc(OC(F)F)c3)c3ncccc3c2)cc1 | inactive | 
CC(=O)OCCN1C(=O)c2c(C)nc3ccc(S(=O)(=O)N4CCOCC4)cc3c2C1=O | inactive | 
COc1cc2c(Oc3ccc(-c4cnc(Nc5ccc(F)cc5)n(C)c4=O)cc3F)ccnc2cc1OCCCN1CCOCC1 | 7.43 µM (active) | 
C[C@@]12O[C@@H](C[C@]1(O)CO)n1c3ccccc3c3c4c(c5c6ccccc6n2c5c31)CNC4=O | 18.7 µM (active) | 
CC(C)(C)NC(=O)[C@H]1CN(Cc2cccnc2)CCN1C[C@@H](O)C[C@@H](Cc1ccccc1)C(=O)N[C@H]1c2ccccc2C[C@H]1O | inactive | 
CC1(C)CCC(c2ccc(Cl)cc2)=C(CN2CCN(c3ccc(C(=O)NS(=O)(=O)c4ccc(N[C@H](CCN5CCOCC5)CSc5ccccc5)c(S(=O)(=O)C(F)(F)F)c4)cc3)CC2)C1 | inactive | 
C[C@@H]1CN(CC(=O)Nc2ccc3c(c2)Cc2cccc(-c4cc(=O)cc(N5CCOCC5)o4)c2S3)C[C@H](C)O1 | inactive | 
COc1ccc(CC2c3cc(OC)c(OC)cc3CC[N+]2(C)CCC(=O)OCCCCCOC(=O)CC[N+]2(C)CCc3cc(OC)c(OC)cc3C2Cc2ccc(OC)c(OC)c2)cc1OC (stereo not given) |  | 2.59% [at 9.22 µM]
Cc1cc(CN2CCN(c3c(Br)cnc4nc(-c5ccc(N6CCN(C)CC6)cc5)[nH]c34)CC2)no1 | inactive | 
Cc1c(C)n(Cc2ccc(-c3ccccc3C(=O)O)cc2)c2ccc(C(=O)N[C@@H](C)c3ccc([N+](=O)[O-])cc3)cc12 | inactive | 
O=C(O)C1(Cc2cccc(Nc3nccs3)n2)CCC(Oc2cccc(Cl)c2F)CC1 (stereo not given) | inactive | 
O=C(O)c1ccc2c(c1)nc(Nc1cccc(Cl)c1)c1ccncc12 | inactive | 

Source: PubChem BioAssay (NCATS)
